The panel holds about 79,000 compounds, 15% with a hit somewhere; the sample as a whole holds those more often. Activity calls are given as the source filed them. Cut-off read from the data, not from the text of the source: active = growth inhibition above about 70%; inactive = the rest.
How the values were obtained:
[1] = NCI Yeast Anticancer Drug Screen. Data for the rad52 strain (AID 147);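 note: 0% = growth of vehicle-treated control cultures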; details: S. cerevisiae rad52 mutant growth inhibition, active compounds read high
In short: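 Measured: yeast growth inhibition. System: strain with a defined DNA damage repair alteration. Reference: vehicle-treated control cultures.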

[2] = NCI Yeast Anticancer Drug Screen. Data for the rad50EPP+ strain (AID 151);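 note: 0% = growth of vehicle-treated control cultures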; details: S. cerevisiae rad50 mutant strain, active compounds read high
In short: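 One strain with a rad50 alteration (rad50EPP+) was compound-treated, its growth then compared to that of vehicle controls.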

[3] = NCI Yeast Anticancer Drug Screen. Data for the mgt1 strain (AID 153); details: S. cerevisiae mgt1 mutant growth inhibition, active compounds read high
In short: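 After exposure of the mgt1 yeast mutant to compound, growth was measured and reported as inhibition compared with vehicle controls.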

[4] = NCI Yeast Anticancer Drug Screen. Data for the rad50 strain (AID 155);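 note: 0% = growth of vehicle-only cultures of the same strain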; details: S. cerevisiae rad50 strain growth inhibition, active compounds read high
In short: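 A DNA repair-deficient yeast mutant serves as the test organism; compound-induced growth inhibition is calculated against vehicle-treated cells.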

[5] = NCI Yeast Anticancer Drug Screen. Data for the mec2-1 strain (AID 157); details: S. cerevisiae mec2-1 strain, active compounds read high
In short: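 Test agents were screened against the mec2-1 yeast strain, with defined DNA repair or cell cycle alteration. Growth was scored as inhibition against vehicle-only controls.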

[6] = NCI Yeast Anticancer Drug Screen. Data for the sgs1 mgt1 strain (AID 161);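 note: 0% = growth of cultures given vehicle only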; details: S. cerevisiae sgs1 mgt1 strain, active compounds read high
In short: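 Read-out: growth inhibition vs vehicle controls. Cells: mutant yeast strain deficient in DNA damage repair.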

[7] = NCI Yeast Anticancer Drug Screen. Data for the CLN2oe strain (AID 163);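 note: 0% = growth of vehicle-only control cultures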; details: S. cerevisiae CLN2oe strain, active compounds read high
In short: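 Here, growth inhibition in a cell-cycle-altered yeast strain after compound exposure was quantified against vehicle control growth.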

[8] = NCI Yeast Anticancer Drug Screen. Data for the cln2 rad14 strain (AID 165);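 note: 0% = growth equal to vehicle treated cultures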; details: S. cerevisiae cln2 rad14 strain, active compounds read high
In short: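 Growth of compound-exposed yeast (cln2 rad14 genotype) measured and expressed as inhibition relative to vehicle.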

[9] = NCI Yeast Anticancer Drug Screen. Data for the bub3 strain (AID 167); details: S. cerevisiae bub3 mutant strain, active compounds read high
In short: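 Inhibition values come from growth of compound-treated mutant yeast normalised to vehicle-treated controls.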

[10] = NCI Yeast Anticancer Drug Screen. Data for the wt2 strain (AID 169);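 note: 0% = growth of vehicle-treated yeast cultures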; details: S. cerevisiae wt2 strain growth inhibition, active compounds read high
In short: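 Genetically defined yeast strains from a DNA-repair/cell-cycle panel were used. Compound-exposed yeast growth was measured, and the inhibition was calculated relative to vehicle treatment.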

[11] = NCI Yeast Anticancer Drug Screen. Data for the mlh1 strain (AID 171);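 note: 0% = growth of vehicle-treated control cultures of the same strain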; details: S. cerevisiae mlh1 strain growth inhibition, active compounds read high
In short: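 Here the genetically defined yeast mutant is grown with each compound, and the extent to which its growth falls below that of vehicle-exposed cells is reported.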

[12] = NCI Yeast Anticancer Drug Screen. Data for the sgs1 strain (AID 173);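 note: 0% = growth of vehicle-only control cultures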; details: S. cerevisiae sgs1 mutant, active compounds read high
In short: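 Relative growth inhibition, referenced to vehicle, was determined in a yeast strain with a defined alteration affecting DNA damage repair or cell cycle control after compound exposure.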

[13] = NCI Yeast Anticancer Drug Screen. Data for the mlh1 rad18 strain (AID 175); details: S. cerevisiae mlh1 rad18 strain growth inhibition, active compounds read high
In short: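 In this whole-cell yeast screen, a strain with altered DNA damage repair is challenged with compound, and its growth is measured against matched vehicle-treated controls.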

[14] = NCI Yeast Anticancer Drug Screen. Data for the rad18 strain (AID 177); details: S. cerevisiae rad18 mutant growth inhibition, active compounds read high
In short: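 Screen uses a yeast strain with a defined lesion in DNA damage repair; compound effect is read as loss of growth compared to untreated vehicle cultures.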

[15] = NCI Yeast Anticancer Drug Screen. Data for the rad14 strain (AID 159);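 note: 0% = growth of vehicle-treated control cultures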; details: S. cerevisiae rad14 strain growth inhibition, active compounds read high
In short: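 Vehicle-treated cultures served as the baseline for growth inhibition of a DNA repair-mutant yeast strain exposed to each compound.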

[16] = at 5.0 µM (retest, dose inferred, filed as 0.5)
[17] = at 50.0 µM (retest, dose inferred, filed as 5.0)

Measured: growth inhibition

Oc1c2c(c(O)c3ccccc13)C1(N=N2)c2ccccc2Oc2ccccc21
active: [1]; at 3.7 µM 72% | [1]; at 11.0 µM 98% | [1]; at 33.0 µM 97% | [1]; at 100.0 µM 93% | [2]; at 11.0 µM 93% | [2]; at 33.0 µM 95% | [2]; at 100.0 µM 85% | [3]; at 11.0 µM 98% | [3]; at 33.0 µM 97% | [3]; at 100.0 µM 94% | [4]; at 3.7 µM 82% | [4]; at 11.0 µM 98% | [4]; at 33.0 µM 94% | [4]; [17] 98% | [4]; at 50.0 µM 98.5% | [4]; at 100.0 µM 90% | [5]; at 11.0 µM 98% | [5]; at 33.0 µM 97% | [5]; [17] 98% | [5]; at 50.0 µM 98.7% | [5]; at 100.0 µM 94% | [6]; [17] 98% | [6]; at 50.0 µM 98.6% | [7]; at 11.0 µM 98% | [7]; at 33.0 µM 95% | [7]; at 100.0 µM 88% | [8]; [17] 97% | [8]; at 50.0 µM 92.2% | [9]; at 11.0 µM 98% | [9]; at 33.0 µM 96% | [9]; [17] 97% | [9]; at 50.0 µM 99% | [9]; at 100.0 µM 93% | [10]; at 11.0 µM 98% | [10]; at 33.0 µM 97% | [10]; at 100.0 µM 94% | [11]; at 11.0 µM 98% | [11]; at 33.0 µM 97% | [11]; at 100.0 µM 94% | [12]; at 3.7 µM 81% | [12]; at 11.0 µM 98% | [12]; at 33.0 µM 98% | [12]; at 100.0 µM 95% | [13]; [17] 98% | [13]; at 50.0 µM 98% | [14]; at 3.7 µM 74% | [14]; at 11.0 µM 98% | [14]; at 33.0 µM 96% | [14]; at 100.0 µM 92%
inactive: [1]; at 1.2 µM 20% | [2]; at 1.2 µM 8% | [2]; at 3.7 µM 54% | [3]; at 1.2 µM 10% | [3]; at 3.7 µM 47% | [4]; at 1.2 µM 17% | [4]; [16] 46% | [5]; at 1.2 µM 10% | [5]; at 3.7 µM 44% | [5]; [16] 31% | [6]; [16] 57% | [7]; at 1.2 µM 15% | [7]; at 3.7 µM 39% | [8]; [16] 19% | [9]; at 1.2 µM 8% | [9]; at 3.7 µM 62% | [9]; [16] 21% | [10]; at 1.2 µM 4% | [10]; at 3.7 µM 49% | [11]; at 1.2 µM 13% | [11]; at 3.7 µM 43% | [12]; at 1.2 µM 14% | [13]; [16] 42% | [14]; at 1.2 µM 18%

COC(=O)C1CCCCC1C(=O)Nc1ccccc1 (stereo unspecified)
active: [9]; at 50.0 µM 74.2%
inactive: [1]; at 1.2 µM 0% | [1]; at 3.7 µM 1% | [1]; at 11.0 µM 1% | [1]; at 33.0 µM 1% | [1]; at 100.0 µM -2% | [2]; at 1.2 µM -3% | [2]; at 3.7 µM -1% | [2]; at 11.0 µM -1% | [2]; at 33.0 µM -6% | [2]; at 100.0 µM 0% | [3]; at 1.2 µM 0% | [3]; at 3.7 µM -1% | [3]; at 11.0 µM 1% | [3]; at 33.0 µM -1% | [3]; at 100.0 µM -32% | [4]; at 1.2 µM -3% | [4]; at 3.7 µM -1% | [4]; [16] 10% | [4]; at 11.0 µM 0% | [4]; at 33.0 µM 0% | [4]; [17] 2% | [4]; at 50.0 µM 20.8% | [4]; at 100.0 µM -3% | [5]; at 1.2 µM -3% | [5]; at 3.7 µM -3% | [5]; [16] 0% | [5]; at 11.0 µM -2% | [5]; at 33.0 µM -4% | [5]; [17] -2% | [5]; at 50.0 µM 10.8% | [5]; at 100.0 µM -1% | [15]; at 1.2 µM -2% | [15]; at 3.7 µM -3% | [15]; at 11.0 µM -2% | [15]; at 33.0 µM -1% | [15]; at 100.0 µM -3% | [6]; [16] 0% | [6]; [17] -26% | [6]; at 50.0 µM 15.4% | [7]; at 1.2 µM -3% | [7]; at 3.7 µM -1% | [7]; at 11.0 µM -4% | [7]; at 33.0 µM -3% | [7]; at 100.0 µM -1% | [8]; [16] -2% | [8]; [17] 6% | [8]; at 50.0 µM 62.5% | [9]; at 1.2 µM -10% | [9]; at 3.7 µM -10% | [9]; [16] -7% | [9]; at 11.0 µM -12% | [9]; at 33.0 µM -12% | [9]; [17] -9% | [9]; at 100.0 µM -11% | [10]; at 1.2 µM -2% | [10]; at 3.7 µM -1% | [10]; at 11.0 µM -2% | [10]; at 33.0 µM -4% | [10]; at 100.0 µM -1% | [11]; at 1.2 µM 0% | [11]; at 3.7 µM 0% | [11]; at 11.0 µM 2% | [11]; at 33.0 µM 2% | [11]; at 100.0 µM 2% | [12]; at 1.2 µM -2% | [12]; at 3.7 µM -2% | [12]; at 11.0 µM 0% | [12]; at 33.0 µM 0% | [12]; at 100.0 µM 1% | [13]; [16] -3% | [13]; [17] -2% | [13]; at 50.0 µM 25.6% | [14]; at 1.2 µM -2% | [14]; at 3.7 µM -1% | [14]; at 11.0 µM -2% | [14]; at 33.0 µM -3% | [14]; at 100.0 µM -1%

Reference: PubChem BioAssay (NCI)
